# Cardio protect: modulators protecting cardiomyocytes from myocardial damage | protection from H2O2 cell death, % at 20 µM | H9c2 cardiomyocytes, H2O2 injury protection, ATPLite, 2 h | actives 0.63% (n = 360,000) | AID 588492;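 active means compounds giving at least 50% protection of heart cells from peroxide-induced death in the single-dose screen, raw or plate-pattern-corrected value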
# Mot1-301 SUMO: inhibitors of SUMOylation pathway: yeast Mot1-301 growth rescue. growth rescue, % at 18.8 µM. S. cerevisiae Mot1-301 growth rescue, ATP luminescence, 38.5C; percent above DMSO median, 100 means doubled. actives 1% (n = 320,000);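 active means every valid replicate shows activation above 250% relative to neutral control wells; inactive means the rest, any valid replicate at or below 250%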
# NR3A LBD binder: modulators (binders) of human NR3A ligand-binding domain; AID 1259313; NR3A LBD differential scanning fluorimetry, Tm shift; 0% = protein alone, 100% = glycine-bound protein; Tm shift relative to glycine control, % at 25 µM; actives 2.5% (n = 340,000);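 active means melting temperature shift of at least 10% of the positive control shift, at one fixed dose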
# NTR1 agonist: agonists of human neurotensin receptor NTR1; activation, % at 20 µM; NTR1-U2OS beta-arrestin-GFP spot imaging, agonist mode; actives 0.17% (n = 330,000); AID 493036; P30989;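 active means activation at or above 40% of the spot to cytoplasm intensity ratio, with at least 20 cells analyzed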
# AI-2 QS modul: modulates the Vibrio harveyi AI-2 quorum sensing system | Vibrio harveyi JMH597 AI-2 luminescence/OD600 ratio, 9 h; active compounds read low; strain lacks LuxN and CqsS sensors; 0 = neutral-control median | activity change, % at 7.5 µM | actives 0.4% (n = 300,000) | AID 2094; in the data active means activity change below about -75%, passing the limit was not always enough;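 further: luminescence divided by OD600 gain over 9 h not by final OD600 alone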
# AHR act: activators of human aryl hydrocarbon receptor; AHR-responsive luciferase reporter cells, luminescence; activation, % at 5 µM; actives 2.5% (n = 320,000); AID 2796; in the data active means activation above about 47%
# Target sequence (P35869 whole entry, looked up): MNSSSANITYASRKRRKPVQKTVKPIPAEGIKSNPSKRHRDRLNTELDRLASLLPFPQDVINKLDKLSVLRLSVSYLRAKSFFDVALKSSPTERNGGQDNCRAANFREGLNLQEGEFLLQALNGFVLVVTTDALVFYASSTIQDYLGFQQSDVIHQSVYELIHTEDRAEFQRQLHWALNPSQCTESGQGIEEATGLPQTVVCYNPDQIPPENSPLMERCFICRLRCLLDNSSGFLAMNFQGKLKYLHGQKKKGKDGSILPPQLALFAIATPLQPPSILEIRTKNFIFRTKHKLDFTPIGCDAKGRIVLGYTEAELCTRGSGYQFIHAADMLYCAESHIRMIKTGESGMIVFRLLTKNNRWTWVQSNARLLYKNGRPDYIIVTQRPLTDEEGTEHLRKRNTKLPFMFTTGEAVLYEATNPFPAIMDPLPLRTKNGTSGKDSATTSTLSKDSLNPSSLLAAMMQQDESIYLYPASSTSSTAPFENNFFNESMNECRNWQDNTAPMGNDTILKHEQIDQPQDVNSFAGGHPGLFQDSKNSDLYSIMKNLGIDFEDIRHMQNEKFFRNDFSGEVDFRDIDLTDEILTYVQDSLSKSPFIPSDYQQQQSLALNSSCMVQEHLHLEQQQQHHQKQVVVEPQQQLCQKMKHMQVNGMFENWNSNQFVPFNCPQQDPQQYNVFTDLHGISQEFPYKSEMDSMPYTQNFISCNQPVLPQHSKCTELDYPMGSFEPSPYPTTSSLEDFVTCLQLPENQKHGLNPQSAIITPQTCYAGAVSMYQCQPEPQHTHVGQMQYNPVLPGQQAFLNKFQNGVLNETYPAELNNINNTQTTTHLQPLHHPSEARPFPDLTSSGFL
# AHR act confirm: human AHR activation, confirmation; shares compounds with AHR act; activation, % at 9 µM; human cells, AHR-responsive luciferase reporter, luminescence; actives 87% (n = 2,300); in the data active means activation above about 49%;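 further: HepG2 hepatoma cells carrying a DRE-driven firefly luciferase reporter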
# PXR counter: PXR activation, counter-screen for AHR activators | shares compounds with AHR act | cell-based PXR reporter, luciferase luminescence | activation, % at 11.6 µM | actives 88% (n = 2,300); in the data active means activation above about 11%;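 further: human hepatoma DPX-2 cells expressing full-length human PXR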
# A number is an active result; . = inactive; / = no result shown. Compounds with a hit are over-represented: about 6.2% of the library has one in this group of screens.
SMILES,Cardio protect,Mot1-301 SUMO,NR3A LBD binder,NTR1 agonist,AI-2 QS modul,AHR act,AHR act confirm,PXR counter
c1ccc2oc(C3=NNC(=NC4CC4)SC3)cc2c1,.,.,.,.,.,137,.,16
NNc1nc2ccc(Cl)cc2s1,.,.,.,.,.,114.9,106.1,21.6
CSCc1c(C(=O)Nc2ccc(N3CCOCC3)cc2)oc2ccccc12,.,.,.,.,.,87,95,13
CC(=O)Nc1cc(C(=O)CSc2nnc(C3CC3)n2C2CC2)ccc1O,.,.,.,.,/,.,/,/
O=c1[nH]n2c(=O)c3c([nH]c2c1N=Nc1cccc(C(F)(F)F)c1)CCCC3,.,.,.,.,.,.,/,/
Cc1cc(=O)n(CC(=O)NC2CC2)c2c1c(C)nn2-c1ccccc1,.,.,.,.,.,87.5,83.8,77.1
CNC(=S)N1CCN(CCNC2=CC(=O)CC(C)(C)C2)CC1,.,.,.,.,.,.,/,/
CCn1c(SCC(=O)N2c3ccccc3CCc3ccccc32)nc2c1c(=O)n(C)c(=O)n2C,.,.,.,.,.,.,/,/
Nc1c(Br)cc2oc(-c3ccccc3)nc2c1Br,.,.,.,.,.,84.4,133.7,12.9
Cc1cc(C)nc(Nc2cccc3ccccc23)n1,.,.,.,.,.,131,109,19
COCCNC(=O)Cn1cnc2sc(C)c(S(=O)(=O)N3CCC(C)CC3)c2c1=O,.,.,.,.,.,.,/,/
COc1ccc(NS(=O)(=O)c2ccc(C)c(C(=O)NCCCn3ccnc3)c2)cc1,.,/,/,/,/,/,/,/
Cc1cscc1-c1nc(NCC2CC2)nc2ccsc12,.,/,/,/,/,/,/,/
CCOc1ccccc1NC(=O)NNC(=O)CCc1ccc(OC)cc1,.,.,.,.,.,/,/,/
c1ccc(-c2nc3nonc3c3nc4ccccc4n23)cc1,.,.,.,.,.,.,/,/
CCc1ccc2oc(-c3cc(N)cc(C)c3O)nc2c1,.,.,.,.,/,114.4,117.2,12.1
COc1ccc(NC(=O)Nc2nnc(-c3cccs3)s2)cc1,.,.,16,.,.,90,102,37
CSc1ccc(Cn2c(C)c(C(=O)NCc3ccc4c(c3)OCO4)sc2=O)cc1,.,/,/,/,/,/,/,/
COC(=O)c1cc(OC)c(OC)cc1NC(=O)CCc1ccc(C)o1,.,.,.,.,.,.,/,/
COc1ccc2c(CCNC(=O)Nc3ccccc3)c[nH]c2c1,.,.,.,.,.,.,/,/
O=C1CCN(Cc2ccccc2)C=C1c1ccc(Br)cc1,.,.,.,.,/,.,/,/
O=C(Nc1ccccc1Cl)c1cc(C2CCCCN2C(=O)c2cccs2)on1 (stereo not given),.,/,/,/,/,/,/,/
Cn1c(SCC(=O)Nc2ccc(F)cc2)nc2c([nH]c3ccccc32)c1=O,.,.,.,.,.,.,/,/
O=[N+]([O-])c1cccc2ccc(/C=C/c3ccc(C(F)(F)F)cc3)nc12,.,.,16.9,.,.,81.9,96.2,14.8
O=C(CCC(=O)c1ccc(Oc2ccccc2)cc1)Nc1cccc(Cl)c1,.,.,.,.,.,.,/,/
SMILES,Cardio protect,Mot1-301 SUMO,NR3A LBD binder,NTR1 agonist,AI-2 QS modul,AHR act,AHR act confirm,PXR counter
CON/C=C(\C=Nc1ccc(F)cc1)c1ncc(C(F)(F)F)cc1Cl,.,.,.,.,.,89,94,23
COc1ccccc1Nc1nc(N)nc(-c2cc3ccccc3o2)n1,.,.,.,.,.,84.7,.,46.0
COc1ccc(C(=O)COc2ccccc2C#N)cc1,.,.,.,.,.,90,67,23
O=C(CN1CCN(Cc2ccc(F)cc2Cl)CC1)NCc1ccccc1,.,.,.,.,.,.,/,/
Clc1ccccc1Nc1nc(-c2cccnc2)cs1,.,.,.,.,.,114,129,16
Cc1nc2ccc(NC(=O)c3oc4ccc(F)cc4c3C)cc2s1,.,.,.,.,/,85.7,120.6,19.6
Cc1ccc2c(c1)[nH]c1c(=O)n(CCN3CCCCC3)cnc12,.,.,.,.,.,94,105,76
CC(=O)c1cccc(NC(=O)NC(C)c2ccc3c(c2)OCO3)c1 (stereo not given),.,.,.,.,.,.,/,/
Cn1ccs/c1=N\C(=O)Nc1cccc(C(F)(F)F)c1,.,.,.,.,.,106,111,60
CCn1c(CNc2ccc(Cl)cc2)nnc1SCC#N,.,.,.,.,.,120,100,48
CC(=O)Nc1cccc(-c2csc(Nc3ccccn3)n2)c1,.,.,.,.,.,85,74,.
O=S(=O)(Nc1ccc(-c2nc3cccnc3s2)cc1)c1cccs1,.,.,.,.,.,95,98,29
CCSc1nnc(-c2ccc(S(=O)(=O)N3CCOCC3)cc2)n1CC1CCCO1 (stereo not given),.,.,.,.,.,.,/,/
COc1ccc(-c2noc(CCC(=O)N3CCN(c4ccccc4F)CC3)n2)cc1,.,/,.,.,/,/,/,/
CCN(C(=O)c1ccc2c(=O)n3c(nc2c1)CCCCC3)c1ccc(F)cc1,.,.,.,.,.,.,/,/
CCOC(=O)N1CCC(NC(=O)c2ccc3nc4ccccc4c(=O)n3c2)CC1,/,/,/,/,.,/,/,/
O=C(O)COc1ccc(C(NC(=O)c2c(F)cccc2F)NC(=O)c2c(F)cccc2F)cc1,.,.,.,.,.,.,/,/
COc1cc(/C=N/NC(=O)c2cccc(NC(=O)c3ccccc3)c2)ccc1O,.,.,.,.,.,100,88,/
COc1ccc(CN(C)C(=O)C(Cc2ccccc2)NC(=O)c2ccccc2)c(OC)c1OC (stereo not given),.,/,/,/,/,/,/,/
COc1ccc(/C=N/NC(=O)c2cccnc2)cc1CSc1ccccn1,.,.,.,.,.,.,/,/
O=S(=O)(Nc1ccc(C(O)(C(F)(F)F)C(F)(F)F)cc1)c1cccc2ccccc12,.,/,/,/,/,/,/,/
Cc1nc(C/C(=N\Nc2ccccc2)c2ccc(O)cc2O)cs1,.,.,.,.,.,.,/,/
Cc1nc(NC(=O)c2ccc(Cl)cc2)nc2cc3c(cc12)OCO3,.,.,.,.,.,91.3,71.0,16.7
CNc1cc(C(=O)Nc2cccc(OCc3ccccc3)c2)ncn1,.,/,/,/,/,/,/,/
CCc1ccc(-c2csc(-c3c[nH]c4ccccc34)n2)cc1,.,.,39,.,.,87,124,29
Cc1ccccc1OCc1nc2ccccc2c(=O)n1/N=C/c1c[nH]c2ccccc12,.,.,.,.,.,85.5,.,88.8
COc1ccc(C(=O)NC(=S)Nc2ccc(CN3CCOCC3)cc2)cc1Cl,.,.,.,.,.,.,/,/
